98 molecules from PubChem BioAssay AID588342 (National Center for Advancing Translational Sciences (NCATS), 2011) can be followed below.

The structures appear in SMILES notation. Where “and” joins values, the source holds several entries; their conditions need not be identical. Equal entries are not always repeated. In all, about 360,000 compounds went through this assay and about 25,000 (6.9%) were called active. Entries that show only a call come without a potency. Inconclusive results (about 9%) are left out. Calls come from the whole dose curve; as a rule, active = well fitted inhibition curve with a large enough effect; inconclusive = small, poorly fitted or top-dose-only effect; inactive = flat fitted curve, though single readings scatter. This excerpt belongs to a sample that is enriched for actives.
Potency is the fitted concentration of half-maximal effect.

Luciferin 4-monooxygenase (Photinus pyralis), sequence (P08659 whole entry, looked up): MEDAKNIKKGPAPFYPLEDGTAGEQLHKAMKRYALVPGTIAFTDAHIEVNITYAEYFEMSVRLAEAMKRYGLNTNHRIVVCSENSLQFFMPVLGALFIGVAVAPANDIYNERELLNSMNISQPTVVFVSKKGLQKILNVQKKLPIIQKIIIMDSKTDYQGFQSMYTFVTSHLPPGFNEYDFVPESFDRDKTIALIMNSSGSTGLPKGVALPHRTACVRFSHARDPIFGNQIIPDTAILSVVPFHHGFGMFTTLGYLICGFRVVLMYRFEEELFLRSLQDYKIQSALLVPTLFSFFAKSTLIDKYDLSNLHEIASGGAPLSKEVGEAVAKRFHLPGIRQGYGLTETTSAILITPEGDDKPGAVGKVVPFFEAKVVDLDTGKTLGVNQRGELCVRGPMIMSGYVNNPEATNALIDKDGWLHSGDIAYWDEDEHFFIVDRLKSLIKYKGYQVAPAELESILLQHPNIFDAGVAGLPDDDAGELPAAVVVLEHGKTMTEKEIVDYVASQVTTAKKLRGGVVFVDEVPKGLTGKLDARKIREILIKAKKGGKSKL

This test addresses Luciferin 4-monooxygenase (Photinus pyralis) (UniProt P08659). Description: qHTS profiling assay for firefly luciferase inhibitor/activator using purifed enzyme and Km concentrations of substrates (counterscreen for miR-21 project). Note: nearly all actives have a fitted effect of over 55% in size. Conditions: purified FLuc, luminescence inhibition; series mostly up to 57.5 µM. Put shortly: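 Biochemical qHTS of compounds, final roughly 60 µM downward over six points, against 10 nM purified firefly luciferase using Km concentrations of substrates (10 uM D-luciferin, 10 uM ATP) in Tris acetate pH 7.5 buffer; luminescence output.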
For `CC(C)(C)c1ccc(C(=O)NCC(c2ccco2)S(=O)(=O)c2ccc(F)cc2)cc1` (stereo not drawn), the Potency result was “inactive”. The value for `COc1ccc(C(=O)COC(=O)c2ccc3ccccc3n2)cc1` was 21.3 µM (active); that for `Cc1ccccc1N/N=C/c1ccc(N2CCOCC2)cc1` was 10.7 µM (active); that for `COC(=O)C1=C(C)NC(=S)NC1c1ccc(OCC(=O)N2CC(C)OC(C)C2)c(OC)c1` (stereo not drawn) was “inactive”. For `Cc1ccc(-n2nc(CO)c(C(=O)NCCc3ccccc3)n2)cc1`, the Potency result was “inactive”. The value for `COc1cccc(NC(=O)c2nn(-c3ccc(OC)cc3OC)c(=O)c3ccccc23)c1` was “inactive”; that for `CCOC(=O)C1CCN(C(c2ccc(F)cc2)c2sc3nc(-c4ccco4)nn3c2O)CC1` (stereo not drawn) was “inactive”; that for `O=[N+]([O-])/C=C1\CCCCCN1` was “inactive”. The value for `CCCSc1ncc(Cl)c(C(=O)Nc2c(C(=O)Nc3ccccc3)oc3ccccc23)n1` was “inactive”. For `Cc1cc(=O)oc(C)c1C(=O)NC1CC(C)(C)NC(C)(C)C1`, the Potency entry is “inactive”. Regarding `COc1cc(/C=N/NC(=O)Cc2ccccc2)cc(OC)c1OC`, the Potency result was “inactive”.

As for `Cc1ccc(Nc2nc(C)cc(C)c2C(N)=O)cc1`, the Potency result was “inactive”. Regarding `O=[N+]([O-])c1cc(Br)c(O)c(/C=N/Nc2nc3ccccc3s2)c1`, the Potency was 19 µM (active). The result for `O=S(=O)(c1cccs1)N1CCc2ccccc2C1` reads “inactive”; that for `O=C1/C(=C\c2cccnc2)CN(Cc2ccccc2)C/C1=C\c1cccnc1`, “inactive”; that for `CCOC(=O)c1scc(-c2ccc(C)cc2)c1S(=O)(=O)Nc1cc(C)ccc1C`, “inactive”. The result for `COCCn1c(C)cc(C(=O)CSc2nc3ccccc3c(=O)n2C(C)COC)c1C` (stereo not drawn) reads “inactive”; that for `Oc1c(C(c2ccccc2Cl)N2CCOCC2)sc2nc(-c3ccco3)nn12` (stereo not drawn), “inactive”. The result for `CC1CCN(C(=O)COC(=O)CCC(=O)c2cccs2)CC1` reads “inactive”.

With `CN(C)CCCn1c(-c2ccc(Cl)cc2)csc1=Nc1ccccc1`, the Potency result is “inactive”.

As for `O=C(CN1C(=O)CC(c2ccccc2)S(=O)(=O)c2ccccc21)NC1CCCC1` (stereo not drawn), the Potency entry was “inactive”. The value for `Cc1ccc(COC(=O)CN2C(=O)NC3(CCCC3)C2=O)cc1` was “inactive”. The value for `COc1cccc(-c2nc(S(=O)(=O)c3ccc(C)cc3)c(NCc3ccccc3)o2)c1` was “inactive”; that for `O=C1N(Cc2ccc3c(c2)OCO3)c2ccccc2C1(O)c1c[nH]c2ccccc12` (stereo not drawn) was “inactive”; that for `COc1ccc(NC(=O)CSc2nc3ncccc3[nH]2)c(OC)c1` was “inactive”. In the case of `CN(C)C(CNC(=O)c1cccc(C#N)c1)c1ccco1` (stereo not drawn), the Potency entry is “inactive”. The result for `C/C(=C\C(=O)c1ccc(Br)cc1)N1CCCCC1` reads 15.1 µM (active).

With `Cc1c(Cl)cccc1NC(=O)Cn1cc(C(=O)c2cccs2)c2ccccc21`, the Potency result was “inactive”. The value for `COc1ccc(-n2nc(C(=O)Nc3cc(OC)c(OC)c(OC)c3)c3ccccc3c2=O)c(OC)c1` was “inactive”; that for `O=C(CN1C2CCC1CC(NC(=O)C1CC1)C2)NCc1ccccc1` (stereo not drawn) was “inactive”; that for `Cc1ccc(-c2ccc(=O)n(CC(=O)NCCCN3CCCCC3)n2)cc1` was “inactive”. The value for `CCc1ccc(NC(=O)Cn2ncn3c(cc4ccccc43)c2=O)cc1` was “inactive”; that for `COC(=O)c1ccc(S(=O)(=O)N2CCc3ccccc3C2)cc1` was “inactive”; that for `CCSc1ncc(Cl)c(C(=O)Nc2c(C(=O)c3ccccc3)oc3ccccc23)n1` was “inactive”.

With `CCN(c1ccccc1)S(=O)(=O)c1ccc(C(=O)Nc2nccs2)cc1`, the Potency result is “inactive”.

Turning to `CCn1c(SCC(=O)c2ccc(Cl)s2)nnc1-c1cccs1`, the Potency was 16.9 µM (active).

As to `CC(C)c1ccc(NC(=O)c2ccc3c(O)c(S(=O)(=O)c4ccccc4)c(=O)[nH]c3c2)cc1`, the Potency was 1.51 µM (active). The value for `Cc1cccc(C(=O)N2CCC(c3nc4ccccc4s3)CC2)c1` was “inactive”. The result for `O=C(Nc1ccccc1F)C(c1ccccc1)N1Cc2ccccc2C1=O` (stereo not drawn) reads “inactive”; that for `COc1cccc(/C=C/C(=O)OCC(=O)N2CCN(c3ccccc3)CC2)c1`, “inactive”; that for `COc1cccc(/C=C2\C=C(c3ccc(C)cc3)OC2=O)c1OC(C)=O`, 15.1 µM (active). The value for `COc1ccc(C(=O)OCC(=O)Nc2cccc(C(C)=O)c2)cc1OC` was “inactive”; that for `O=C(CCc1nc(CN2CCN(S(=O)(=O)c3ccc(Cl)cc3)CC2)no1)N1CCCCC1` was “inactive”; that for `COc1cccc2cc(C(=O)N(C)C)c(=O)oc12` was “inactive”. For the molecule `CCCn1nnc2sc3c(c2c1=O)CCC(C)C3` (stereo not drawn), the Potency was 15.1 µM (active). The result for `COC(=O)c1c(NC(=O)CCCOc2ccccc2)sc2c1CCC(C)C2` (stereo not drawn) reads “inactive”; that for `COc1cc(SC)ccc1C(=O)N(Cc1ccccc1)c1ccccc1`, “inactive”; that for `CCOc1ccc(NC(=O)Cn2c(=O)n(CCCC(=O)NCc3ccc4c(c3)OCO4)c(=O)c3ccccc32)cc1`, “inactive”. Regarding `CCN(C(=O)CSc1nnc(C)n2c1cc1occc12)c1ccccc1`, the Potency entry was “inactive”. The value for `Cc1nn(C(=O)c2c(F)cccc2F)c(C)c1S(=O)(=O)N1CCOCC1` was “inactive”; that for `O=C(Nc1ccc(Oc2ccccc2)cc1)c1ccco1` was 5.36 µM (active). The value for `COc1cc(C(=O)Nc2ccc(OCc3cc(=O)n4ccc(C)cc4n3)cc2)cc(OC)c1OC` was “inactive”; that for `Cc1cccc(NC(=O)C2CCN(S(=O)(=O)c3c(C)noc3/C=C/c3ccco3)CC2)c1` was “inactive”. The value for `COc1ccc(NC(=O)COCc2cc(-c3ccco3)on2)cc1` was “inactive”; that for `COC(=O)c1cc(NC(=O)c2sc3ccccc3c2Cl)cc(C(=O)OC)c1` was “inactive”.

Consider `CC(=O)Nc1cccc(C(=O)OCN2C(=O)c3ccccc3C2=O)c1`, for which the Potency entry was “inactive”. The value for `O=C(c1ccc2c(c1)N(Cc1ccccc1)C(=O)c1ccccc1S2(=O)=O)N1CCCC1` was “inactive”; that for `Cc1cc(NC(=O)COn2nnc3ccccc32)no1` was “inactive”. The value for `Cc1ccc(-c2nn3c(=O)cc(CN4CCN(C(=O)Nc5cccc(C(F)(F)F)c5)CC4)nc3s2)cc1` was “inactive”. The result for `Cc1c(NC(=O)Cc2ccccc2)cccc1-c1nc2cccnc2s1` reads “inactive”; that for `Brc1ccc(-c2noc(-c3ccccc3)n2)o1`, 2.13 µM (active) and 1.35 µM (active); that for `COc1ccc(CCNc2ncnc3onc(-c4ccc(Cl)cc4)c23)c(OC)c1`, “inactive”. For `NC(CSC12CC3CC(CC(C3)C1)C2)C(=O)O` (stereo not drawn), the Potency entry is “inactive”. The result for `COC(=O)c1ccc(NCC(=O)N2CCCCCC2)cc1` reads “inactive”; that for `CN(C)CCN=c1cc(-c2ccccc2)oc2ccc(Cl)cc12`, 6.01 µM (active); that for `CCCN(C(=O)c1nc2nccc(C)n2n1)c1c(N)n(Cc2ccccc2)c(=O)[nH]c1=O`, “inactive”. With `O=CN1CCN(C(=O)c2ccc3c(c2)OCO3)CC1`, the Potency result is “inactive”. The value for `COc1ccccc1C(=O)Nc1ccc(OCc2nnc3c4ccccc4c(C)nn23)cc1` was 4.26 µM (active); that for `CC1Cc2ccccc2N1C(=O)CSc1nnc(C2CC2)n1C` (stereo not drawn) was “inactive”; that for `CCCCC(=O)Nc1ccc(C(=O)Nc2cc(C(F)(F)F)ccc2Cl)cc1` was “inactive”. The result for `CC1=Nc2cc(C(=O)N3CCC(C)CC3)ccc2Sc2ccc(Cl)cc21` reads “inactive”; that for `COc1ccc2c(c1)CCc1c(C(=O)Nc3c(C)n(C)n(-c4ccccc4)c3=O)noc1-2`, 23.9 µM (active); that for `Cc1ccc(CNC(=O)CSc2nnc3c(n2)[nH]c2ccc(F)cc23)cc1`, “inactive”. Turning to `c1ccc(NCc2cccc3ccccc23)nc1`, the Potency result was “inactive”. As for `CCc1ccc2oc(-c3ccc(C)c(NC(=O)/C=C/c4ccco4)c3)nc2c1`, the Potency was 3.01 µM (active). The result for `COc1cc(OC)cc(C(=O)OCC(=O)Nc2ccc(F)cc2F)c1` reads “inactive”. On to `CC(O)c1cccc(NC(=O)Cc2cccc3ccccc23)c1` (stereo not drawn), for which the Potency entry was “inactive”. The result for `Cc1nonc1C(=O)N/N=C/c1ccc(O)cc1` reads 6.01 µM (active).

As to `CC(C)CNC(=O)/C=C/C(=O)O`, the Potency entry is “inactive”. Turning to `O=C(NC(=O)N1CCOCC1)c1ccccc1`, the Potency entry is “inactive”.

With `CCOc1ccc(NC(=O)c2cc(C)nc3ccccc23)cc1`, the Potency entry is “inactive”.

Turning to `O=c1[nH]c(N2CCOCC2)nc2ccccc12`, the Potency entry was “inactive”. The value for `O=C1NNC(c2ccccc2)=N/C1=C\c1ccc(Cl)cc1` was “inactive”; that for `COc1ccc2nc(NC(=O)c3ccc(Br)s3)sc2c1` was 3.01 µM (active). Regarding `COc1ccc(-n2nc(C(=O)NCC(=O)N3CCCCCC3)c3ccccc3c2=O)cc1Cl`, the Potency is 3.38 µM (active). Regarding `Cc1ccccc1Nc1nc(N)nc(CSc2nnc3ccccn23)n1`, the Potency result was “inactive”. The result for `O=C(CSc1nnc(-c2ccc(NS(=O)(=O)c3ccccc3)cc2)o1)NCC1CCCO1` (stereo not drawn) reads “inactive”; that for `CC(=O)N/N=C(\C)c1ccc(Br)cc1Br`, “inactive”.

Take `CC(C)(C)c1ccc(/C=C/C(=O)NC2CCS(=O)(=O)C2)cc1` (stereo not drawn): the Potency entry was “inactive”. Regarding `O=C(CNC(=O)c1ccc(F)cc1)c1ccccc1`, the Potency was 19 µM (active). As for `CN(C)c1ccc(-c2nnc(-c3cccnc3)o2)cc1`, the Potency is 9.53 µM (active). The result for `COC(=O)[C@]1(S(=O)(=O)c2ccccc2)C[C@@H]2ON=C(c3ccc(OC)cc3)[C@@H]2C1` reads “inactive”; that for `Cc1ccccc1OCC(=O)Nc1nnc(S(=O)(=O)N2CCCC2)s1`, “inactive”; that for `COc1ccc2c(C)c(CCC(=O)NC3CC3)c(=O)oc2c1C`, “inactive”. The result for `CCCC(=O)Nc1cccc(-c2cn3ccsc3n2)c1` reads 21.3 µM (active); that for `Cc1ccc(Nc2nc3ccccc3nc2-n2nc(C)cc2C)c(Cl)c1`, “inactive”; that for `O=C(CSC(=S)N1CCOCC1)c1ccccc1`, 3.01 µM (active).

As to `COc1ccc(CN(C)C(=O)CC(c2ccccc2)c2ccccc2)cc1`, the Potency result was “inactive”.
